Compounds with a hit are over-represented: about 14% of the library has one in this group of screens.
MARV entry inh: qHTS for inhibitors of binding or entry into cells for Marburg Virus; Marburg virus pseudotyped entry inhibition, cell reporter; Potency, µM (top dose mostly 37.8 µM), for inactives: top-dose activity change, negative = inhibition, hits mostly inhibitors; hit rate 1.8% among 300,000; AID 540276, 2011; calls by dose curve; tested in HEK293 cells; note: potency is the fitted concentration of half-maximal effect
Lassa entry inh: qHTS for Inhibitors of binding or entry into cells for Lassa Virus. Lassa virus pseudotype entry inhibition, cell reporter. Potency, µM (doses to about 37.9 µM), inactives show at the top dose activity change, negative = inhibition, actives largely listed as inhibitors. hit rate 1.2% among 300,000. AID 540256, 2011; calls by dose curve; tested in HEK293 cells; note: potency is the fitted concentration of half-maximal effect; nearly all actives have a fitted effect of over 50% in size
Pf growth 96h: Primary qHTS for delayed death inhibitors of the malarial parasite plastid, 96 hour incubation; P. falciparum luciferase reporter growth, 96 h; Potency, µM (titrated, usually from 28.7 µM), for inactives: at the top dose activity change, negative = inhibition, hits mostly inhibitors; hit rate 6.9% among 320,000; AID 504834, 2011; note: potency is the fitted concentration of half-maximal effect
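Cell-based qHTS: luciferase-tagged P. falciparum in erythrocytes (2% hematocrit, 0.05% parasitemia final) incubated with compounds for 96 hours, 37 C, 5% CO2; luciferase detection reagent then added and luminescence measured.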
HCMV inh: qHTS Assay for inhibitors of the human cytomegalovirus (HCMV); HFF cells, HCMV-luciferase reporter, 72 h; active compounds read low; activity change, negative = inhibition, % at 57.5 µM; hit rate 4.5% among 410,000; in the data active = activity change below about -60%; inconclusive = no clear call, values can overlap the other calls; inactive = above about -39%
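After 16 h attachment at 37C, HFF cells received test compound and HCMV-luciferase (1 PFU/cell); reporter luminescence read 72 h later, data normalized against buffer-only and known inhibitor Salinomycin.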
Pf growth 48h: Primary qHTS for delayed death inhibitors of the malarial parasite plastid, 48 hour incubation. P. falciparum luciferase growth in erythrocytes, 48 h. Potency, µM (doses to about 28.7 µM), without a hit: at the top dose activity change, negative = inhibition, hits mostly inhibitors. hit rate 5.9% among 310,000; note: potency is the fitted concentration of half-maximal effect
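Luciferase-expressing parasites in RBCs, 2% Hct / 0.1% parasitemia final; RPMI 1640 + 0.5% Albumax; 37 C, 5% CO2, one generation; luminescence read-out, lower signal = inhibition.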
HCV inhibitor: qHTS Assay for Inhibitors of Hepatitis C Virus (HCV). AID 651820, 2012. Huh7.5.1 HCVcc-Cre infection, luciferase reporter, 44 h. hit rate 3.4% among 340,000. Potency, µM (top dose mostly 41.8 µM), without a hit: at the highest dose activity change, negative = inhibition, most hits filed as inhibitors; note: potency is the fitted concentration of half-maximal effect
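Reporter virus HCVcc-Cre (~0.5 moi) infects cells exposed to compound; seeding density 1,000 cells/well with 4 h settling beforehand. Luminescence, 15 sec read, taken 44 h post-infection following a 15 min RT substrate incubation.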
* marks the source's active call; other numbers are inactive results; [ ] = another dose, or the depositor's remark. Unless noted, calls come from the whole dose curve; as a rule, active = well fitted inhibition curve with a large enough effect; inconclusive = small, poorly fitted or top-dose-only effect, or another doubt; inactive = no such curve, though single readings can be large or run the other way. % is set by controls: 0 for no effect and ±100 for the full control effect.

What do the screens show for `CC1CCN(CCCNC(=O)c2cn(C)c3ccc(S(=O)(=O)N4CCCC4)cc3c2=O)CC1`?
MARV entry inh: -13%; Lassa entry inh: 26%; Pf growth 96h: 6%; HCMV inh: -108*; Pf growth 48h: 12%; HCV inhibitor: 9%

What do the screens show for `O=C(CN1CCC(C(=O)c2ccc(F)cc2)CC1)NCc1ccccc1F`?
MARV entry inh: inconclusive; Lassa entry inh: inconclusive; Pf growth 96h: 6.6µM*; HCMV inh: -8; Pf growth 48h: -25%; HCV inhibitor: 11µM*

Results for CCNc1nc(NCC)nc(OCCOC(=O)c2ccccc2)n1 ?
MARV entry inh: 11%; Lassa entry inh: 2%; Pf growth 96h: inconclusive; HCMV inh: 4; Pf growth 48h: -17%; HCV inhibitor: inconclusive

Results for COC(=O)N[C@@H](C=Cc1ccccc1)[C@@H](C)[N+](=O)[O-] ?
MARV entry inh: 2%[14.2 µM]

What do the screens show for `O=C(Nc1ccc(Cc2ccncc2)cc1)C1CCC(N2C(=O)C3C4C=CC(C5CC45)C3C2=O)CC1` (centres undefined)?
MARV entry inh: inconclusive; Lassa entry inh: inconclusive; HCMV inh: -85*; Pf growth 48h: inconclusive; HCV inhibitor: 8.9µM*

Results for CCCCC1(CC)SCC(=O)NC1=O (centres undefined) ?
MARV entry inh: 20%; Lassa entry inh: 17%; HCMV inh: 15; HCV inhibitor: 23%

How did CCOc1ccccc1N(C(=O)c1snc(C(N)=O)c1N)C(CC)C(=O)NC1CCCC1 (centres undefined) do in these assays?
MARV entry inh: inconclusive; Lassa entry inh: inconclusive; Pf growth 96h: 7%; HCMV inh: inconclusive; Pf growth 48h: -27%; HCV inhibitor: inconclusive

What do the screens show for `CC1CCCCC1NC(=O)Cc1ccc(S(=O)(=O)N2CCOCC2)s1` (centres undefined)?
MARV entry inh: inconclusive; Lassa entry inh: -10%[46.1 µM]; Pf growth 96h: 12µM*; HCMV inh: -8; Pf growth 48h: inconclusive; HCV inhibitor: inconclusive

How did COc1ccc(CN(Cc2ccco2)c2cnc(S(C)(=O)=O)nc2C(=O)Nc2ccc(C)c(C)c2)cc1 do in these assays?
MARV entry inh: inconclusive; Lassa entry inh: inconclusive; HCMV inh: 36

How did C=CCNC(=O)[C@@]1(Sc2ccc(OC)cc2)CC(=O)N[C@@H]1c1ccc(OC)cc1 do in these assays?
HCMV inh: -24

What do the screens show for `C/C(=N\Nc1nncc2ccccc12)c1cccc(OC(F)F)c1`?
MARV entry inh: inconclusive; Lassa entry inh: 2.8µM*; Pf growth 96h: 288%; HCMV inh: 41; Pf growth 48h: 140%; HCV inhibitor: inconclusive

Results for Cc1cc(C)cc(OCC(=O)N2CCC(c3nc4ccccc4o3)CC2)c1 ?
MARV entry inh: -3%[46.1 µM]; Lassa entry inh: 4%[46.1 µM]; HCMV inh: 76

What do the screens show for `Cc1ccccc1OCC(=O)Nc1ccc(S(=O)(=O)Nc2ncccn2)cc1`?
Lassa entry inh: 7%[46.1 µM]; HCMV inh: 28

What do the screens show for `O=C(Nc1ccncc1)C1CCCN(S(=O)(=O)c2cccc3cccnc23)C1` (centres undefined)?
MARV entry inh: 1%; Pf growth 96h: 5.9µM*; HCMV inh: -22; Pf growth 48h: -11%; HCV inhibitor: inconclusive

How did O=C(CNC1=NCCC1)c1ccc(Cl)cc1 do in these assays?
MARV entry inh: -1%; Lassa entry inh: -8%; Pf growth 96h: 12µM*; HCMV inh: 22; Pf growth 48h: inconclusive; HCV inhibitor: -16%

How did COc1ccccc1CNS(=O)(=O)c1ccc(F)cc1Br do in these assays?
MARV entry inh: inconclusive; HCMV inh: 31

How did CC1CCN(c2ccc(C(=O)NCc3ccco3)cc2[N+](=O)[O-])CC1 do in these assays?
MARV entry inh: inconclusive; Lassa entry inh: 6.5µM*; Pf growth 96h: 1.2µM*; HCMV inh: -21; Pf growth 48h: 0.83µM*; HCV inhibitor: inconclusive

What do the screens show for `CC1(C)Oc2ccc3ccc(=O)oc3c2/C(=C/NNC(N)=S)C1=O`?
MARV entry inh: -8%[46.1 µM]; Lassa entry inh: 1%[46.1 µM]; Pf growth 96h: 24%; HCMV inh: 14; Pf growth 48h: 0.83µM*; HCV inhibitor: 3%

What do the screens show for `CCCOc1ccc(NC(=O)CC2C(=O)N(c3ccc(C)cc3)C(=O)N2C2CCCC2)cc1` (centres undefined)?
MARV entry inh: 1%[46.1 µM]; Lassa entry inh: inconclusive; HCMV inh: 32

Results for CCN(CC)S(=O)(=O)c1ccc(C)c(NC(=O)CN2CCN(Cc3ccccc3)CC2)c1 ?
Pf growth 96h: inconclusive; HCMV inh: -33; Pf growth 48h: inconclusive; HCV inhibitor: -19%

How did COC(=O)[C@H]1C[C@H](C(=O)O)[C@@H](C)C1(C)C do in these assays?
Pf growth 96h: 63%; HCMV inh: -95*; Pf growth 48h: -22%; HCV inhibitor: 14%

What do the screens show for `CNc1nc(N)c([N+](=O)[O-])c(NCC2CCCO2)n1` (centres undefined)?
Pf growth 96h: -3%; HCMV inh: 66; Pf growth 48h: 2.1µM*; HCV inhibitor: -13%

What do the screens show for `CC(=NCC1CCCO1)c1c(O)n(C2CCCCC2)c(=O)[nH]c1=O` (centres undefined)?
Pf growth 96h: -21%; HCMV inh: -20; Pf growth 48h: -14%; HCV inhibitor: 13%

Results for Cc1nn2c(N3CCN(C(=O)c4ccco4)CC3)cc(C(C)(C)C)nc2c1-c1ccccc1 ?
MARV entry inh: -8%; Lassa entry inh: 3%; Pf growth 96h: 4.7µM*; HCMV inh: -64*; Pf growth 48h: inconclusive; HCV inhibitor: 13%

Results for O=C(CN1c2cccc3cccc(c23)S1(=O)=O)Nc1ccc(S(=O)(=O)N2CCOCC2)cc1 ?
MARV entry inh: -7%; Lassa entry inh: 5%; Pf growth 96h: 13µM*; HCMV inh: -9; Pf growth 48h: inconclusive; HCV inhibitor: -17%

How did O=C(Nc1ccc2nsnc2c1)c1ccc2c(c1)OCO2 do in these assays?
MARV entry inh: inconclusive; Lassa entry inh: 12µM*; Pf growth 96h: inconclusive; HCMV inh: 140; Pf growth 48h: 171%; HCV inhibitor: 2%

Results for O=C(c1cccc(S(=O)(=O)Nc2cccc(C(F)(F)F)c2)c1)N1CCOCC1 ?
MARV entry inh: -1%[46.1 µM]; Lassa entry inh: 19%; Pf growth 96h: 25%; HCMV inh: -27; Pf growth 48h: 5%; HCV inhibitor: 10%
